Shown are actives, neighbours in structure and some others; about 3.2% of the full set was active somewhere.
GLP1R cytotox: qHTS of GLP-1 Receptor Inverse Agonists: Cytotox Screen; HEK293 cAMP-luciferase reporter cells, luminescence, 24 h; Potency, µM (top dose mostly 38.3 µM), for the others: at the top dose activity change, negative = inhibition, hits mostly inhibitors; 0.13% of 410,000 active;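 further: loss of luciferase light is scored as toxicity; on the % scale 0 is the no-effect control and ±100 the full control effect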
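To flag toxic compounds, the library was rerun on cells for 24 hr at 37 deg C and 5% CO2. Viability-linked luminescence was captured 12 min after adding luciferase detection reagent.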
GLP-1R agonist: qHTS of GLP-1 Receptor Agonists | Glucagon-like peptide 1 receptor (Homo sapiens), P43220 | HEK293 GLP-1R CRE-luciferase, luminescence, 4-6 h; cells express a hypersensitive GLP-1R form | Potency, µM (highest dose often 45.6 µM), inactives show top-dose activation, usual class: activators | 0.007% of 380,000 active | AID 624172, 2012; further: % of control where 0% means no effect
Target sequence (P43220 whole entry, looked up): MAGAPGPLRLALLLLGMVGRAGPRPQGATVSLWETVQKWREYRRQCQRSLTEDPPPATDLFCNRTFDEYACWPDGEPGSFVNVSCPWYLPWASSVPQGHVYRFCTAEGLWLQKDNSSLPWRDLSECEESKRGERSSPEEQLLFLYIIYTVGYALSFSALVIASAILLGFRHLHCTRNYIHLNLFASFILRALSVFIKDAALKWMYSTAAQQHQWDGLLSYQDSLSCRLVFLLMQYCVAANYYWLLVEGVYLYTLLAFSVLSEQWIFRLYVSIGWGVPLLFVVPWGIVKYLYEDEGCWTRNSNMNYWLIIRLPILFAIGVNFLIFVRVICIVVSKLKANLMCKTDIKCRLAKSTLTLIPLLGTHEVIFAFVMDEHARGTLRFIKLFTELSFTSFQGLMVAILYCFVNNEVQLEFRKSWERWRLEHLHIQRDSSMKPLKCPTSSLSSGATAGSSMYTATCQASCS
GLP-1R inv ag: qHTS of GLP-1 Receptor Inverse Agonists (Inhibition Mode); Glucagon-like peptide 1 receptor (Homo sapiens), P43220; HEK293 GLP-1R CRE-luciferase, luminescence, 24 h; GLP-1R form is constitutively active; Potency, µM (top dose mostly 38.3 µM), for the others: at the top dose activity change, negative = inhibition, most hits filed as inhibitors; 1.6% of 410,000 active; AID 624417, 2012; further: on the % scale 0 is the no-effect control and ±100 the full control effect; nearly all actives have a fitted effect of over 55% in size
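Stable HEK293 clone (constitutively active GLP-1R + cAMP-response luciferase); 200 cells/uL plated, 12 h pre-culture, compound 24 hr, 37 deg C/5% CO2; detection reagent 12 min RT; luminescence.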
ClpP mod: qHTS Assay for Activators of ClpP; AID 651965, 2013; ATP-dependent Clp protease proteolytic subunit (Bacillus subtilis (strain 168)), P80244; purified B. subtilis ClpP, FRET peptide cleavage, 20 min; Potency, µM (top dose mostly 57.5 µM), for the others: top-dose activity change, negative = active; 1.9% of 340,000 active; active means well fitted falling curve with a large enough effect; inconclusive means small, poorly fitted or top-dose-only effect; inactive means no such curve, though single readings can be large or run the other way; further: the source files actives as falling curves though it sought activators and does not explain the sign; nearly all actives have a fitted effect of over 65% in size
Target sequence (P80244 whole entry, looked up): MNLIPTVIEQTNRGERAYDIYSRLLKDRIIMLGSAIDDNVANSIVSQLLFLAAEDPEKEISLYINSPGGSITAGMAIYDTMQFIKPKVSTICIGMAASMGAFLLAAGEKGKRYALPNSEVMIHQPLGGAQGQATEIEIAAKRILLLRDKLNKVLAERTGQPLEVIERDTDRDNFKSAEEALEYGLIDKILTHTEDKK
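ClpP 10 microg/mL final, pH 8 Tris/KCl buffer with BSA, glycerol, Tween-20; compound pinned in; FRET-FV substrate; RT 20 min; Ex320/Em430; ΔFRET vs ADEP 5.8 microM, DMSO, no enzyme.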
Numbers without * were called inactive; i = inactive; ? = inconclusive; / = no result given; [ ] = another dose, or the depositor's remark. Unless noted, the call rests on the fitted dose curve; in most records, active means well fitted curve in the direction sought with a large enough effect; inconclusive means small, poorly fitted or top-dose-only effect, or another doubt; inactive means no such curve, though single readings can be large; an effect the other way counts as inactive or inconclusive. Potency means the concentration at half of the fitted maximal effect.

SMILES	GLP1R cytotox	GLP-1R agonist	GLP-1R inv ag	ClpP mod
O=C(C1CCN(Cc2ccc(Cl)cc2)CC1)N1CCN(C(c2ccccc2)c2ccccc2)CC1	?	-4.5%	3.98µM*	-4.2%
Cc1cc(C)cc(-n2ccnc2SCC(=O)O)c1	-9.8%[0.307 µM]	-4.2%	3.4%[0.307 µM]	28.2µM*
CCc1nn(CC(=O)NCCCOC)c(=O)c2cc3ccccc3n12	3.8%	/	12.5%	?
CC(C)C(NC(=O)CN1C(=O)c2cccc3cccc1c23)C(C)C	103.9%	5.9%	-27.5%	?
COc1ccc2oc(C(=O)OCC(=O)N3CC(C)CC(C)C3)c(C)c2c1 (centres undefined)	10.2%	3.7%	?	14.1µM*
COC(=O)[C@]12CCCCC=C1N(Cc1ccccc1)C(=O)[C@H](CC(=O)NCC13CC4CC(CC(C4)C1)C3)C2	-23.1%	-2.0%	10µM*	2.0%
COc1cccc(Nc2nc(-c3cccs3)nc3ccccc23)c1	-5.5%	27.2%	11.2µM*	/
Cc1noc(C)c1C(=O)NCc1ccccc1	-2.9%	-3.9%	22.7%	31.6µM*
Cc1ccc2c(c1)-c1ccccc1S(=O)(=O)N2	-0.3%	-1.5%	-5.5%	28.2µM*
COCCOC(=O)C1=C(C)NC(=O)NC1c1cn(-c2ccccc2)nc1-c1cccs1 (centres undefined)	-4.4%	25.9%	20.3%	-6.0%
CC1=C(C#N)C(c2cn(-c3ccccc3)nc2-c2cccs2)C(C#N)=C(C)N1	1.3%	-0.9%	?	35.5µM*
CCC(C)(C)C(=O)O[C@@H]1C[C@H](C)C=C2C=C[C@H](C)[C@@H](CC[C@H]3C[C@@H](O)CC(=O)O3)[C@H]21	/	8.1%[19.8 µM]	/	/
Cc1ccc(S(=O)(=O)NCCCCCC(=O)Nc2ccccc2C)cc1	2.2%	5.2%	0.9%	2.2%
CCOC(=O)c1c(-c2ccccc2)oc2ccc(OC)cc12	30.6%	11.1%	?	10µM*
COc1ccc(NC(=O)CN2CCN(CC(=O)Nc3ccccc3Cl)CC2)cc1Cl	10.1%	22.8%	?	-28.6%
CCOc1cc(-c2ccc(OC(=O)c3ccc(OC)cc3)c(OC)c2)cc(=O)c2c(C)oc(C)c12	-8.1%	/	-4.4%	-0.2%
Fc1ccc(C(CCCn2nnc(-c3cccnc3)n2)c2ccc(F)cc2)cc1	-9.3%	-2.5%	10µM*	-3.2%
CCN(CC)c1nc(C#N)cc(-c2ccc(OC)cc2)n1	30.2%	7.2%	?	35.5µM*
CCOc1ccc(N2CC(NC(=O)C3CC3)CC2=O)cc1 (centres undefined)	13.2%	/	10.9%	0.2%
C#CCC(Cc1cnc2nc(N)nc(N)c2n1)c1ccc(C(=O)N[C@@H](CCC(=O)O)C(=O)O)cc1 (some centres undefined)	/	5.9%	/	/
CCN(CC)CCn1c2c(c(SCC(=O)Nc3cccc(C(F)(F)F)c3)nc1=O)CCC2	0.2%	/	7.8%	-3.5%
CCCCc1c(C)nn(-c2nnc3c4ccccc4n(CC)c3n2)c1C	10µM*	-3.3%	10µM*	0.7%
c1ccc(-n2c(-c3ccco3)nnc2-c2ccco2)cc1	-13.8%	3.9%	10.2%	14.1µM*
CCOc1ccc(-c2[nH]ncc2-c2csc(C)n2)c(O)c1	-4.2%	9.2%	-19.5%	/
O=S(=O)(Nc1ccc2ccccc2c1)c1ccccc1	-6.0%	3.3%	-16.7%	14.1µM*
SMILES	GLP1R cytotox	GLP-1R agonist	GLP-1R inv ag	ClpP mod
CCOc1ccc(S(=O)(=O)NCc2ccc(Cl)cc2)c2cccnc12	-7.8%	29.7%	34.3%	15.8µM*
Cc1ccc(S(=O)(=O)NCc2c(Cl)cccc2Oc2ccccc2)cc1	1.2%	4.8%	?	-0.9%
COc1cc(-c2nnc(-c3ccc(N4CCOCC4)cc3)o2)cc(OC)c1OC	-7.4%	5.5%	27.4%	25.1µM*
CCC[N+](C)(C)c1ccc(/C=C/c2ccnc3ccccc23)cc1	/	/	/	1.3%
CN(Cc1ccccc1)C(=O)COC(=O)c1cc(-c2ccc(Cl)s2)nc2ccccc12	19.8%	1.4%	?	11.2µM*
O=C(Nc1ccccn1)c1cc(-c2ccc(Cl)s2)nc2ccccc12	-9.1%	-2.5%	?	4.4%
COc1ccc(Cl)cc1NC(=O)C1CCN(S(=O)(=O)c2ccc3c(c2)CC(C)N3C(C)=O)CC1 (centres undefined)	4.4%	0.9%	9.3%	-1.3%
O=C1CCC[C@@H]2[C@@H](Cc3ccccc3)[C@@H](Nc3ccccc3)C[C@@H]3CCN1[C@@H]32	/	/	/	1.7%
Cc1oc(-c2ccccc2Cl)nc1CS(=O)(=O)CC(=O)NC(C)CCc1ccccc1 (centres undefined)	-11.4%	-2.9%	10µM*	-1.0%
Cc1ccnc(NS(=O)(=O)c2ccc(N3C(=O)C4CCCCC4C3=O)cc2)n1 (centres undefined)	-11.8%	5.4%	10.2%	/
O=C(/C=C/c1ccccc1)CC(O)(c1ccccc1)C(F)(F)F (centres undefined)	2.2%	-5.7%	11.2µM*	-0.4%
FC(F)(F)c1cc(-c2ccco2)nc(NCCc2ccccc2)n1	-0.8%	2.2%	?	31.6µM*
NC(=O)C1(N2CCCCC2)CCN(C(=O)Nc2ccc(C(F)(F)F)cc2)CC1	-7.7%	/	-4.6%	-2.2%
COc1ccc(OC)c(NC(=O)C(NS(=O)(=O)c2ccc3c(c2)CCCC(=O)N3)C(C)C)c1 (centres undefined)	5.9%	/	3.7%	-0.4%
O=C(C1CCC(Cn2c(=S)[nH]c3ccccc3c2=O)CC1)N1CCN(c2ccccc2)CC1 (centres undefined)	-4.6%	-10.6%	3.55µM*	-3.1%
O=C(C[n+]1cccc(I)c1)c1ccc(F)cc1	/	/	/	0.4%
CN1CCN(CCOCCOc2c(Cl)cc(Cl)cc2Cl)CC1	25.1%	-3.0%	11.2µM*	0.7%
O=C1CCc2cc(S(=O)(=O)NC(C(=O)Nc3cccc(F)c3)c3ccccc3)ccc2N1 (centres undefined)	-4.0%	/	11.0%	0.1%
NC(CSC1(c2ccc(F)cc2)c2ccccc2-c2ccccc21)C(=O)O (centres undefined)	-2.7%	0.3%	?	2.8%
Cc1ccc(-c2csc(N3CCC[C@@H]3C(=O)NCCn3c(-c4ccncc4)nc4ccccc43)n2)cc1	-54.3%	-4.2%	12.6µM*	-0.6%
CCOc1ccc(-n2nc3cc(C)c(NC(=O)c4cc(OCC)c(OCC)c(OCC)c4)cc3n2)cc1	-11.4%	/	6.8%	?
Clc1ccccc1C1=Nn2c(nnc2-c2ccncc2)SC1	0.2%	-9.7%	1.12µM*	-2.8%
COc1ccc2oc(C(=O)OCC(=O)N3C(C)CCCC3C)c(C)c2c1 (centres undefined)	6.3%	7.2%	?	?
O=C(NCc1ccccc1)C(CCc1ccccc1)n1c(=O)c(-c2cc3ccccc3[nH]2)nc2ccccc21 (centres undefined)	455.4%	/	5.62µM*	11.4%

High-throughput results: PubChem, National Center for Advancing Translational Sciences (NCATS)
